# Hits are enriched below; roughly 6% of the tested compounds scored in any of these assays.
# PK Bst – alters activity of Bacillus stearothermophilus pyruvate kinase | purified pyruvate kinase, luminescence ATP production; ribose 5-phosphate activator present at AC10 | Potency, µM | 51,000 compounds, 1.2% hits; in the data active = potency below about 11 µM; inconclusive = mostly about 12 µM to 25 µM;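 the screen sought inhibitors and activators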;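 note: scaled between full activation by ribose 5 phosphate and full inhibition by luteolin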
# Pol III holo inh – inhibitors of bacterial DNA polymerase III holoenzyme. Potency, µM (doses to about 57.1 µM), for the others: top-dose activity change, negative = inhibition. reconstituted DNA polymerase III holoenzyme replication, biochemical. 71,000 compounds, 0.25% hits
#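 Reconstituted *E. coli* holoenzyme (0.35 nM Pol III, 1 nM beta, 154 nM SSB, 2 nM primase) was preincubated with compound for 15 min at RT. Synthesis on 1.4 nM ssM13Gori ran 35 min, then was stopped with PicoGreen/EDTA and read as dsDNA fluorescence.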
# ALOX15 inhib – 15-hLO (ALOX15) enzyme inhibition | purified 15hLO-1, xylenol orange hydroperoxide absorbance | Potency, µM (titrated, usually from 57.1 µM), for the others: top-dose activity change, negative = inhibition, most hits filed as inhibitors | 74,000 compounds, 1.4% hits | AID 887; note: nearly all actives have a fitted effect of over 55% in size
# Target sequence (P16050 whole entry, looked up): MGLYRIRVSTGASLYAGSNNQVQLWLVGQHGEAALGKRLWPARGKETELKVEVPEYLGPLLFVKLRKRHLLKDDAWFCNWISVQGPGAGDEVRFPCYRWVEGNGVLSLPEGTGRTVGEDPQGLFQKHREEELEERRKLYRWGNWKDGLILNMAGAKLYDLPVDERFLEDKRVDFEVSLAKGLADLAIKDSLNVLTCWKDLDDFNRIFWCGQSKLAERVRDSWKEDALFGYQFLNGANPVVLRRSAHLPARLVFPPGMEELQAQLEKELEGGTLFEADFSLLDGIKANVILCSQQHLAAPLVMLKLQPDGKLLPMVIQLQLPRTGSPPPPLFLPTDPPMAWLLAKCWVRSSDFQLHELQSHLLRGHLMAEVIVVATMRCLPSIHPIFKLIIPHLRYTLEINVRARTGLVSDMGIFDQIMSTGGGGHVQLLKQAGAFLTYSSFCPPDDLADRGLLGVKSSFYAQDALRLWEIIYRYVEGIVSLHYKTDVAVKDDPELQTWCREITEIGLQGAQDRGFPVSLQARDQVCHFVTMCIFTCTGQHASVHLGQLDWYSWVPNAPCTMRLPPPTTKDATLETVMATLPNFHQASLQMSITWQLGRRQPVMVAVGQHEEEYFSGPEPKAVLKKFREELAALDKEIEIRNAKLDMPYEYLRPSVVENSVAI
#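 40 nM 15hLO-1 + cpd, 15 min RT; start w/ 50 uM AA (final), 6 min RT; stop/detect w/ 200 uM XO + 300 uM Fe(II) in 50 mM H2SO4, 30 min; A573/A405. Buffer 25 mM Hepes pH 7.5, 0.01% Triton X-100. No-enzyme wells as negative control.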
# FLuc inh – inhibitors of firefly luciferase. P08659. purified firefly luciferase, luminescence, 8 min. Potency, µM (titrated, usually from 57.1 µM), for the others: at the highest dose activity change, negative = inhibition, usual class: inhibitors. 72,000 compounds, 2.2% hits; note: nearly all actives have a fitted effect of over 40% in size
#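 Inhibition of light generation by firefly luciferase from ATP and luciferin was profiled with concentration-response curves per sample, ATP held at 10 uM within the enzyme's linear range. Plates were read by luminescence after an 8-minute ambient incubation.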
# Tau fil binding – binds recombinant human tau filaments. P10636. recombinant tau filaments, thioflavin S fluorescence, 15 h; filaments grown with octadecylsulfate alongside compound. Potency, µM (series often up to 57.1 µM), without a hit: at the highest dose activity change, negative = inhibition. 71,000 compounds, 2% hits. AID 596;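 note: actives lower thioflavin S fluorescence by blocking filaments or displacing dye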
#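 Thioflavine S fluorescence (ex 450, em 510 nm) reports filaments formed from 1 uM human tau plus 30 uM ODS over 15 h at 37 C (10 mM HEPES pH 7.4, 100 mM NaCl, 5 mM DTT); compounds displacing dye or blocking filaments lower signal.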
# ERK AVP inh – blocks ERK signaling stimulated by vasopressin. HEK293-V1b, vasopressin-stimulated pERK AlphaScreen. Potency, µM (series often up to 57.5 µM), without a hit: top-dose activity, negative = inhibition, most hits filed as inhibitors. 72,000 compounds, 0.99% hits. AID 995; note: nearly all actives have a fitted effect of over 55% in size
#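 HEK293 cells stably expressing V1b receptor, seeded overnight in 1% FBS, were treated with compounds for 30 min at 37C, then stimulated 5 min with 25 nM vasopressin; phospho-ERK read by AlphaScreen SureFire after lysis.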
# Active calls of the source: *; i = inactive; u = inconclusive; x = not tested or not shown; [ ] = another dose, or the depositor's remark. Unless noted, calls come from the whole dose curve; as a rule, active = well fitted curve in the direction sought with a large enough effect; inconclusive = small, poorly fitted or top-dose-only effect, or another doubt; inactive = no such curve, though single readings can be large; an effect the other way counts as inactive or inconclusive. Unless noted, % is set by controls: 0 for no effect and ±100 for the full control effect; potency is the fitted concentration of half-maximal effect.
SMILES,PK Bst,Pol III holo inh,ALOX15 inhib,FLuc inh,Tau fil binding,ERK AVP inh
O=c1c2ccccc2nc2n1CCS2,>57,-4%,7%,-2%,-4%,1%
COc1ncc2nc(-c3cc(F)cc(F)c3)c(=O)n(CCc3ccccc3)c2n1,x,-8%,-15%,0%[11.4 µM],u,-7%
O=C(NCC1CCCO1)[C@@H]1CSC2c3ccccc3C(=O)N21 (some centres not stated),>57,-2%,1%,0%,0%,-10%
C#C[C@H](N)CCC(=O)O,x,-3%,3%,0%,2%,16%
O=[N+]([O-])c1ccc(-c2nc(-c3ccc(F)cc3)c(-c3ccncc3)[nH]2)cc1,x,x,-17%,x,x,20µM*
N#Cc1c(N)oc(-c2ccc3c(c2)OCO3)c1-c1ccc2c(c1)OCO2,>57,-4%,25µM*,1%,-12%,4%
COc1ccc(-c2coc3ccc(O[C@@H]4O[C@@H](COC(C)=O)[C@@H](OC(C)=O)[C@@H](OC(C)=O)[C@H]4OC(C)=O)cc3c2=O)cc1,x,1%,x,0%[11.4 µM],u,x
C[C@@H](c1ccccc1)N1C(=O)[C@H]2[C@H]3[C@H](O)[C@H](O)C/C(=N/OCc4ccccc4)[C@@H]3CC[C@@H]2C1=O,x,x,12%[11.4 µM],1%[11.4 µM],x,19%[11.5 µM]
Cc1ccc(N2C(=O)c3oc4ccccc4c(=O)c3C2c2cccc(O)c2)nc1 (configuration not stated),x,0%,u,0%,25µM*,u
Cc1csc(NC(=O)CSc2nnc(-c3cccs3)n2C)n1,>57,-1%,1%,3%,11%,-10%
COc1ccccc1CCn1c(=O)c(-c2cccs2)nc2cncnc21,x,-2%,-15%,1%[11.4 µM],-6%,-24%
CCn1nc(C(=O)OCC(=O)c2cc(C)n(Cc3cccs3)c2C)c2ccccc2c1=O,x,-4%,-2%,-17%,37%,16%
O=C1c2ccccc2C(=O)C1c1ccncc1,x,-4%,-6%,7.9µM*,-27%,-20%
O=c1cnc2cnc(Oc3cccc(Cl)c3)nc2n1CCc1ccccc1,x,-6%,-11%,-7%[11.4 µM],25µM*,-22%
COC(=O)[C@H](CCSC)NC(=O)C/C=C\[C@@H](C)CO,x,x,6%[11.4 µM],1%[11.4 µM],x,-3%[11.5 µM]
COc1ccc(-c2cc(OC)c3c(C)oc(C)c3c(=O)c2)cc1OC,>57,-3%,-23%,1%,25µM*,u
CCc1ccc(NC(=O)c2cc(-c3ccco3)on2)cc1,>57,-3%,-11%,u,16µM*,22%
CCC1c2ccc(C)n2CCN1C(=O)Nc1ccccc1OC (configuration not stated),x,1%,3.2µM*,-30%,207%,-16%
Cc1nn(Cc2ccccc2)c(C)c1C(=O)Nc1ccc(N2CCOCC2)cc1,>57,-5%,7%,-2%,1%,-9%
CCNS(=O)(=O)c1ccc(C)cc1,x,-2%,-2%,x,2%,0%
CCCn1c(=O)c2ccccc2n2c(SCc3cc(=O)n4ccsc4n3)nnc12,>57,-5%,1%,0%,2%,-22%
CCCCCCNC(=O)C(C#N)c1nc2ccccc2nc1N1CCCC1 (configuration not stated),>57,4%,2%,-35%,-9%,-2%
O=C(NCCN1CCOCC1)c1cccc(Cl)c1,>57,-5%,-5%,-1%,6%,-12%
Cn1c(=O)[nH]c(=O)c2[nH]c(N(Cc3ccccc3)Cc3ccccc3)nc21,>57,-7%,-14%,2%,89%,25µM*
COc1cc2cc(C(c3nnnn3C3CCCC3)N3CCc4ccccc43)c(=O)[nH]c2cc1OC (configuration not stated),>57,u,20µM*,-4%,-1%,u
SMILES,PK Bst,Pol III holo inh,ALOX15 inhib,FLuc inh,Tau fil binding,ERK AVP inh
O=C(Nc1cccnc1)Nc1ccc(F)c(Cl)c1,x,-18%,-10%,20µM*,-12%,-5%
C[N+](C)(C)c1ccc([C@H](N)C(=O)O)cc1,x,-1%[11.4 µM],4%[11.4 µM],0%[11.4 µM],7%[11.4 µM],-1%[11.5 µM]
COc1ccc(-n2c(=O)c(CCc3ccccc3)nc3cnc(N4CCN(C)CC4)nc32)cc1,x,4%,-4%,-1%[11.4 µM],6%,-29%
COc1cc2ncnc(Nc3cccc(Cl)c3)c2cc1OC,x,-6%,u,-1%,u,20µM*
O=C(Nc1ccc2c(c1)OCO2)c1cccc(Cl)c1,x,-3%,-2%,13µM*,11%,16%
CCN(CC)CCn1c(-c2ccccc2)nc2c(NC3CCCCC3)nc(C)nc21,x,3%,u,x,122%,-1%
COc1cc(OC)cc(C(=O)NCCN2CCOCC2)c1,>57,-1%,10µM*,0%,-5%,-4%
CCOC(=O)c1c(-c2ccc(C)o2)csc1N,x,-12%[11.4 µM],1.6µM*,-2%,-3%[11.4 µM],u
Nc1ccc(-c2cnc(-c3ccc(N)cc3)nc2)cc1,u,-9%,2%,13µM*,-7%,-7%
O=C(c1cccs1)c1ccc(-c2cccs2)s1,6.3*,5%,3%,5µM*,i,81%
O=C(c1ccncc1)N1CCC2(CCCN(c3cccc(-c4ccccc4)c3)C2)CC1,x,9%,u,-2%[11.4 µM],65%,4%
Nc1c(C(=O)NC2CC2)c2nc3ccccc3nc2n1-c1ccc2c(c1)OCO2,>57,-4%,-13%,-1%,-12%,u
Nc1ccn([C@H]2O[C@@H](COP(=O)(O)O)[C@@H](O)[C@H]2O)c(=O)n1,x,-10%[11.4 µM],-2%[11.4 µM],3%[11.4 µM],-2%[11.4 µM],-5%[11.5 µM]
CCOC(=O)c1oc2ccccc2c1CSc1nnc(-c2ccco2)o1,>57,-1%,-7%,2%,5%,10%
Cc1[nH]nc2c1-c1nc3ccccc3nc1C(C)(C)C2,>57,0%,-2%,1%,-23%,13µM*
CCCCCCCC/C=C\CCCCCCCC(N)=O,x,-6%,2%[25.6 µM],0%,20%,10%
COc1cccc2c(=O)n(CC(=O)NC3CCCC3)ccc12,x,0%,3%,6%,-5%,x
O=c1cc(-c2ccccc2)oc2cc(O)c(O)cc12,x,x,16µM*,x,x,-30%
COc1cccc(Cn2c(=O)c(-c3ccc(F)cc3)nc3cncnc32)c1,x,0%,u,0%[11.4 µM],u,u
Cc1cc(C(=O)CSc2nnc(-c3ccccc3)n2C)c(C)n1C,>57,0%,-15%,-1%,-7%,0%
N#CC1=C(N)Oc2n[nH]c(-c3ccc(F)cc3)c2C1c1ccncc1 (configuration not stated),>57,-5%,-15%,1%,6%,-16%

# Compound activity deposited in PubChem by National Center for Advancing Translational Sciences (NCATS).
